High-throughput results from PubChem.
In the library only some 4.1% were active in any assay of this set; here they are far more common.
Luminol counter: counter-screen for Nox1 inhibitors: inhibitors of luminol chemiluminescence. HRP/luminol/H2O2 chemiluminescence counterscreen. inhibition, % at 6.7 µM. 16,000 tested, 0.4% active; note: reference of the scale not given here
Nox1 inh: inhibitors of human NADPH oxidase 1 (Nox1); Q9Y5S8; HT29 cells, luminol chemiluminescence ROS; inhibition, % at 6.7 µM; 16,000 tested, 0.81% active; AID 1792, 2009
S1P1 agonist: activates the human S1P1 receptor; S1P1 agonist cell-based reporter assay; activation, % at 4.5 µM; 16,000 tested, 1.5% active; in the data active = activation above about 80%
NOTCH agonist: agonists of NOTCH signaling; 15,000 tested, 0.4% active; NOTCH signaling luciferase reporter cells, luminescence; AID 434982, 2010; activation, % at 2.5 µM; in the data active = activation above about 2.2%
PME-1 Maybridge: inhibitors of human PME-1 in Maybridge library; Protein phosphatase methylesterase 1 (Homo sapiens), Q9Y570; recombinant PME-1, FP-Rh probe fluorescence polarization; inhibition, % at 9 µM; 16,000 tested, 0.5% active; AID 2291, 2010; in the data active = inhibition above about 30%
rat GALR2 agon: agonists of rat galanin receptor 2 (GALR2) | cell-based GALR2 agonist screen | 16,000 tested, 0.5% active | activation, % at 10 µM; in the data active = activation above about 15%
Each line names hits and unclear results; the compound was inactive in the other large screens. Cut-off read from the data, not from the text of the source, unless noted: active = inhibition above about 75%; inactive = the rest.

Cc1cc(=O)n2c([nH]c3ccccc32)c1C#N	Luminol counter 84.8
COc1ccc(NC(=S)NC(C)(C)C)c([N+](=O)[O-])c1	S1P1 agonist 90
Oc1c(Cl)c2nc3ccccc3nc2c2ccccc12	none
N#Cc1c(C(F)(F)F)c([N+](=O)[O-])c(-c2cccc([N+](=O)[O-])c2)[nH]c1=O	rat GALR2 agon 25.1
O=C(Nc1ccc(N2CCCCC2)cc1)Nc1ccccc1OC(F)(F)F	Nox1 inh 80.2
O=C(C1CCCCC1)N1CC(=O)N(CCc2ccccc2)C(=O)C1	none
C=CCSc1n[nH]c(-c2ccc([N+](=O)[O-])cc2)n1	none
Cc1ccc(C)c(CSc2nc(C3CCCCC3)c(C#N)c(=O)[nH]2)c1	S1P1 agonist 97
Nc1nc(NCc2c(Cl)cccc2Oc2ccccc2)n[nH]1	Nox1 inh 84
CCOC(=O)c1csc(Nc2ccncc2)n1	none
CC(C)(C)c1cc(C(=O)/C(C#N)=N/Nc2cccc(Cl)c2)no1	S1P1 agonist 108.0
Cc1cc(-n2c(=S)[nH]c3sc(C)c(C)c3c2=O)n(-c2ccccc2)n1	none
CSc1nc(CSc2ccc(Cl)cc2)nc(C2CC2)c1C#N	none
Clc1ccc(-c2nc(CN3CCOCC3)cs2)cc1	S1P1 agonist 102
CC(C)n1cc(-c2noc(-c3cccs3)n2)c(=O)n(Cc2ccccc2)c1=O	S1P1 agonist 92
COc1ccc(CC(=O)n2nc(-c3ccc(F)cc3)cc2SC)cc1OC	none
O=C(COc1ccc(C2=NCCS2)cc1)Nc1ccc(Cl)cc1	none
COc1ccc(/C=C2/N=C(c3ccccc3)NC2=O)cc1	rat GALR2 agon 15.0
CS/C(Nc1ccccc1)=C(/C#N)C(=O)c1cc(-c2ccccc2)c(C(F)(F)F)s1	none
Nc1ccccc1Sc1ccc(Cl)cc1[N+](=O)[O-]	none
COC(=O)c1sc(SC)c(C#N)c1-c1cccc(C(F)(F)F)c1	none
Nc1nc(NCc2ccccc2OC(F)(F)F)n[nH]1	Nox1 inh 88
Cc1cc(CSCc2ccc(Cl)cc2)no1	none
CN(C)/C=C(\C#N)C(=O)Nc1ccc(F)c(Cl)c1	none
O=C1CNC(=S)N1CCc1ccc(O)c(O)c1	Luminol counter 96.2, Nox1 inh 92.9
CCOC(=O)c1ccc(N2CCOCC2)c(NC(=S)Nc2cccc(SC)c2)c1	none
CCOC(=O)c1cc(/C(C)=N/Nc2cc(C(F)(F)F)cc(C(F)(F)F)c2)on1	none
Fc1ccc(CSc2nnc(-c3ccncc3)s2)cc1	S1P1 agonist 101.0
OC(COc1ccc(C23CC4CC(CC(C4)C2)C3)cc1)CN1CCCCC1 (stereo not drawn)	rat GALR2 agon 26.7
CC12CCC(c3c(C(F)(F)F)nc(N)nc31)C2(C)C (stereo not drawn)	none
Cn1nc(-c2ccc(-c3ccn(S(=O)(=O)c4ccc(Cl)cc4)n3)s2)cc1C(F)(F)F	none
COc1ccc(-c2nc(-c3cccc([N+](=O)[O-])c3)cs2)cc1	NOTCH agonist 3.3
CC(=O)Oc1cccc(OC(C)=O)c1[N+](=O)[O-]	none
Cc1cc(C(=O)/C(C#N)=N/Nc2cccc(Cl)c2)n(C(C)(C)C)n1	S1P1 agonist 88.4
c1ccc(-c2nc(-c3noc(-c4ccccc4)n3)no2)cc1	none (no result: NOTCH agonist)
COc1ccc(-c2noc(-c3ccccc3)n2)cc1OC1CCCC1	S1P1 agonist 98.3
O=Cc1c(O)c2ccccc2c2ccccc12	PME-1 Maybridge 30.6
COc1cc2ncnc(NNC(=O)c3cccs3)c2cc1OC	Nox1 inh 86.4
Cc1cc2nc(-c3ccccn3)cc(C(F)(F)F)n2n1	none
O=C(Nc1ccccc1N1CCCCC1)c1cc(Cl)sc1Cl	none
CC(C)(O)C#Cc1ccccn1	rat GALR2 agon 27.2
Cc1nc2nc(N)[nH]c(=O)c2nc1C	S1P1 agonist 110.9
O=C(NC1(O)C(=O)c2ccccc2C1=O)c1cccc2c1-c1ccccc1C2=O	none
N#Cc1c(Cl)cccc1Oc1ccc(S(=O)(=O)NNc2c(Cl)cncc2Cl)cc1	S1P1 agonist 108.3
O=C(NNc1cc(Cl)cc(Cl)c1)c1ccc(F)cc1F	Luminol counter 75.5
CC(=O)Nc1cccc(OCCCNS(=O)(=O)c2cn(C)c(C)n2)c1	none (no result: NOTCH agonist)
ON/C=N/c1ncc(C(F)(F)F)cc1Cl	none
Cc1cccc(-c2noc(C(=O)NNC(=O)C(Cl)(Cl)Cl)n2)c1	none
